Measurements from PubChem BioAssay AID1159580 (chemical genetic matrix, 2015).
Values joined by “and” are separate entries in the source; they are usually repeats but may differ in a detail not shown here. Identical values can stand only once. In all, about 5,500 compounds went through this assay and about 2,000 (36%) were called active. Another 18% or so got no clear call; they are omitted. Cut-off read from the data, not from the text of the source: active = normalized growth mostly below about 0.91 (no sharp cut-off); inconclusive = no clear call, values can overlap the other calls; inactive = mostly above about 0.92. Some of the results follow.

Assay: chemical genetic growth profiling, strain panel (AID 1159580);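 note: tested at 20 µM; growth read once vehicle control cultures reached saturation at 30 °C; 1 = growth at the plate median or of vehicle wells; lower values mean less growth of the strain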
Details: S. cerevisiae deletion strains, growth OD

Measured: normalized growth

C[C@H]1c2cccc(O)c2C(O)=C2C(=O)[C@]3(O)C(O)=C(C(N)=O)C(=O)[C@@H](N(C)C)[C@@H]3[C@@H](O)[C@@H]21
inactive: locus YAL021C, strain ccr4, stronger effect = lower value 0.991 | locus YAL026C, strain drs2, stronger effect = lower value 0.978 | locus YAL030W, strain snc1, stronger effect = lower value 0.976 | locus YBL061C, strain skt5, stronger effect = lower value 0.995 | locus YBR009C, strain hhf1, stronger effect = lower value 0.958 | locus YBR021W, strain FUR4, stronger effect = lower value 0.884 | locus YBR023C, strain chs3, stronger effect = lower value 0.987 | locus YBR171W, strain sec66, stronger effect = lower value 0.956 | locus YBR229C, strain ROT2, stronger effect = lower value 1 | locus YBR231C, strain swc5, stronger effect = lower value 0.979 | locus YBR279W, strain paf1, stronger effect = lower value 0.988 | locus YCL011C, strain gbp2, stronger effect = lower value 0.971 | locus YCL016C, strain dcc1, stronger effect = lower value 1.02 | locus YCL029C, strain bik1, stronger effect = lower value 0.953 | locus YCL069W, strain vba3, stronger effect = lower value 0.956 | locus YCR088W, strain abp1, stronger effect = lower value 0.985 | locus YDL005C, strain med2, stronger effect = lower value 0.998 | locus YDL035C, strain GPR1, stronger effect = lower value 0.963 | locus YDL040C, strain nat1, stronger effect = lower value 0.975 | locus YDL074C, strain BRE1, stronger effect = lower value 0.963 | locus YDL101C, strain DUN1, stronger effect = lower value 0.984 | locus YDL185W, strain tfp1, stronger effect = lower value 0.954 | locus YDL192W, strain arf1, stronger effect = lower value 0.966 | locus YDR001C, strain nth1, stronger effect = lower value 0.984 | locus YDR069C, strain doa4, stronger effect = lower value 0.973 | locus YDR101C, strain arx1, stronger effect = lower value 1.01 | locus YDR137W, strain rgp1, stronger effect = lower value 0.962 | locus YDR159W, strain sac3, stronger effect = lower value 0.951 | locus YDR162C, strain NBP2, stronger effect = lower value 0.978 | locus YDR195W, strain ref2 0.979 | locus YDR297W, strain sur2, stronger effect = lower value 0.991 | locus YDR318W, strain mcm21, stronger effect = lower value 0.961 | locus YDR334W, strain swr1, stronger effect = lower value 0.944 | locus YDR335W, strain msn5, stronger effect = lower value 0.988 | locus YDR388W, stronger effect = lower value 0.98 | locus YDR392W, strain spt3, stronger effect = lower value 0.911 | locus YDR502C, strain sam2, stronger effect = lower value 0.979 | locus YEL003W, strain gim4, stronger effect = lower value 0.978 | locus YEL037C, strain rad23, stronger effect = lower value 0.975 | locus YEL061C, strain CIN8 (second series), stronger effect = lower value 0.971 | locus YEL061C, strain CIN8, stronger effect = lower value 0.984 | locus YER015W, strain faa2, stronger effect = lower value 0.977 | locus YER016W, strain bim1, stronger effect = lower value 1.01 | locus YER110C, stronger effect = lower value 0.965 | locus YER111C, strain swi4, stronger effect = lower value 0.995 | locus YER155C, strain BEM2 (second series), stronger effect = lower value 0.886 | locus YER155C, strain BEM2, stronger effect = lower value 1.01 | locus YER167W, strain BCK2, stronger effect = lower value 0.994 | locus YFR010W, strain ubp6, stronger effect = lower value 0.955 | locus YGL078C, strain dbp3, stronger effect = lower value 0.968 | locus YGL086W, strain mad1, stronger effect = lower value 0.992 | locus YGL167C, strain pmr1, stronger effect = lower value 0.965 | locus YGL173C, strain kem1, stronger effect = lower value 0.975 | locus YGL227W, strain vid30, stronger effect = lower value 0.987 | locus YGL240W, strain doc1, stronger effect = lower value 0.96 | locus YGL253W, strain hxk2, stronger effect = lower value 0.988 | locus YGR135W, strain pre9, stronger effect = lower value 0.923 | locus YGR229C, strain SMI1, stronger effect = lower value 0.983 | locus YGR252W, strain gcn5, stronger effect = lower value 0.93 | locus YHR013C, strain ard1, stronger effect = lower value 1.05 | locus YHR027C, strain rpn1, stronger effect = lower value 0.98 | locus YHR030C, strain SLT2, stronger effect = lower value 0.996 and 1.03 | locus YHR079C, strain IRE1 (second series), stronger effect = lower value 0.978 | locus YHR079C, strain IRE1, stronger effect = lower value 1.03 | locus YHR094C, strain hxt1, stronger effect = lower value 0.987 | locus YHR129C, strain ARP1, stronger effect = lower value 0.994 | locus YHR142W, strain chs7, stronger effect = lower value 0.998 | locus YHR200W, strain rpn10, stronger effect = lower value 0.97 | locus YIL066C, strain RNR3, stronger effect = lower value 0.974 | locus YIL073C, strain SPO22, stronger effect = lower value 0.751 | locus YIL125W, strain kgd1, stronger effect = lower value 0.983 | locus YIR030C, strain dcg1, stronger effect = lower value 0.961 | locus YJL092W, strain hpr5, stronger effect = lower value 0.991 | locus YJL095W, strain BCK1 (second series), stronger effect = lower value 0.979 | locus YJL095W, strain BCK1, stronger effect = lower value 0.929 and 1.03 | locus YJL115W, strain asf1, stronger effect = lower value 0.963 | locus YJL129C, strain trk1, stronger effect = lower value 0.991 | locus YJL134W, strain LCB3, stronger effect = lower value 1 | locus YJL154C, strain vps35, stronger effect = lower value 0.983 | locus YJL164C, strain tpk1, stronger effect = lower value 0.976 | locus YJL166W, strain qcr8, stronger effect = lower value 0.944 | locus YJL168C, strain set2, stronger effect = lower value 0.985 | locus YJL187C, strain SWE1 (second series), stronger effect = lower value 0.97 | locus YJR043C, strain POL32, stronger effect = lower value 0.958 | locus YJR066W, strain TOR1, stronger effect = lower value 0.928 | locus YKL009W, strain mrt4, stronger effect = lower value 0.967 | locus YKL068W, stronger effect = lower value 0.986 | locus YKL085W, strain MDH1 (second series), stronger effect = lower value 0.972 | locus YKL085W, strain MDH1, stronger effect = lower value 0.972 | locus YKL160W, strain elf1, stronger effect = lower value 0.992 | locus YKL190W, strain CNB1, stronger effect = lower value 0.988 | locus YKR001C, strain vps1, stronger effect = lower value 0.942 | locus YKR026C, strain gcn3, stronger effect = lower value 0.972 | locus YKR091W, strain srl3, stronger effect = lower value 0.985 | locus YLL001W, strain dnm1, stronger effect = lower value 0.974 | locus YLL026W, stronger effect = lower value 0.991 | locus YLL041C, strain sdh2, stronger effect = lower value 0.973 | locus YLR027C, strain aat2, stronger effect = lower value 0.998 | locus YLR039C, strain RIC1, stronger effect = lower value 0.971 | locus YLR058C, strain SHM2, stronger effect = lower value 0.976 | locus YLR102C, strain apc9, stronger effect = lower value 0.968 | locus YLR113W, strain HOG1, stronger effect = lower value 1.08 | locus YLR221C, strain rsa3, stronger effect = lower value 0.962 | locus YLR258W, strain gsy2, stronger effect = lower value 0.978 | locus YLR262C, strain YPT6 (second series), stronger effect = lower value 0.936 | locus YLR262C, strain YPT6, stronger effect = lower value 0.967 | locus YLR268W, strain sec22, stronger effect = lower value 0.955 | locus YLR320W, strain mms22, stronger effect = lower value 0.944 | locus YLR330W, strain CHS5, stronger effect = lower value 0.979 | locus YLR342W, strain FKS1 (second series), stronger effect = lower value 0.859 | locus YLR342W, strain FKS1, stronger effect = lower value 0.977 | locus YLR357W, strain rsc2, stronger effect = lower value 0.911 | locus YLR370C, strain arc18, stronger effect = lower value 0.982 | locus YLR371W, strain rom2, stronger effect = lower value 0.963 | locus YLR384C, strain iki3, stronger effect = lower value 1 | locus YLR418C, strain cdc73, stronger effect = lower value 0.91 | locus YML016C, strain PPZ1, stronger effect = lower value 0.979 | locus YML032C, strain rad52, stronger effect = lower value 0.984 | locus YML120C, strain ndi1, stronger effect = lower value 0.97 | locus YML124C, strain tub3, stronger effect = lower value 0.993 | locus YMR058W, strain fet3, stronger effect = lower value 0.947 | locus YMR078C, strain ctf18, stronger effect = lower value 0.963 | locus YMR125W, strain sto1, stronger effect = lower value 0.958 | locus YMR129W, stronger effect = lower value 0.989 | locus YMR205C, strain PFK2, stronger effect = lower value 0.992 | locus YMR223W, strain ubp8, stronger effect = lower value 0.922 | locus YMR231W, strain pep5, stronger effect = lower value 0.989 | locus YMR307W, strain GAS1, stronger effect = lower value 1.08 | locus YNL067W, strain RPL9B, stronger effect = lower value 0.939 | locus YNL071W, strain lat1, stronger effect = lower value 0.975 | locus YNL183C, strain NPR1, stronger effect = lower value 0.987 | locus YNL209W, strain ssb2, stronger effect = lower value 0.985 | locus YNL233W, strain BNI4, stronger effect = lower value 0.939 | locus YNL248C, strain rpa49, stronger effect = lower value 0.95 | locus YNL250W, strain rad50, stronger effect = lower value 0.966 | locus YNL271C, strain bni1, stronger effect = lower value 0.981 | locus YNL298W, strain CLA4, stronger effect = lower value 0.969 | locus YNL307C, strain MCK1, stronger effect = lower value 0.973 | locus YNL322C, strain KRE1 (second series), stronger effect = lower value 0.969 | locus YNL322C, strain KRE1, stronger effect = lower value 0.991 | locus YNR049C, strain mso1, stronger effect = lower value 0.984 | locus YNR052C, strain pop2, stronger effect = lower value 0.979 | locus YOL012C, strain htz1 1.14 | locus YOL147C, strain pex11, stronger effect = lower value 0.988 | locus YOR001W, strain rrp6, stronger effect = lower value 0.923 | locus YOR061W, strain CKA2, stronger effect = lower value 0.993 | locus YOR069W, strain VPS5, stronger effect = lower value 0.998 | locus YOR070C, strain gyp1, stronger effect = lower value 0.99 | locus YOR080W, strain dia2, stronger effect = lower value 0.982 | locus YOR083W, strain WHI5, stronger effect = lower value 1 | locus YOR106W, strain vam3, stronger effect = lower value 0.965 | locus YOR136W, strain idh2, stronger effect = lower value 0.98 | locus YOR144C, strain elg1, stronger effect = lower value 0.995 | locus YOR184W, strain ser1, stronger effect = lower value 0.939 | locus YOR231W, strain MKK1, stronger effect = lower value 1.06 | locus YOR265W, strain rbl2, stronger effect = lower value 0.992 | locus YOR270C, strain vph1, stronger effect = lower value 0.943 | locus YOR290C, strain snf2, stronger effect = lower value 1 | locus YOR316C, strain cot1, stronger effect = lower value 0.973 | locus YPL051W, strain arl3, stronger effect = lower value 0.993 | locus YPL055C, strain LGE1, stronger effect = lower value 0.866 | locus YPL078C, strain atp4, stronger effect = lower value 0.999 | locus YPL106C, strain sse1, stronger effect = lower value 0.912 | locus YPL240C, strain hsp82, stronger effect = lower value 0.984 | locus YPL241C, strain CIN2, stronger effect = lower value 0.998 | locus YPL256C, strain CLN2, stronger effect = lower value 1.05 | locus YPR119W, strain clb2, stronger effect = lower value 0.98 | locus YPR141C, strain kar3, stronger effect = lower value 0.965 | locus YPR163C, strain tif3, stronger effect = lower value 0.985 | locus YPR167C, strain met16, stronger effect = lower value 0.982
active: locus YGL248W, strain PDE1, stronger effect = lower value 0.854 | strain wtn01, stronger effect = lower value 0.891
